Molecules are shown by their SMILES. Structures can show the parent of a compound that is named as a salt. ± gives the standard deviation of the averaged measurements. Whole data set: some 2,000 compounds, median “relative cell viability vs DMSO, compound alone” near 1.1, cut for the lowest 2% near 0.29. The sample holds the lowest values, similar compounds and a random draw of the others, so the mix is not that of the screen.

The test system of the assay is TE10. Kind of assay: relative cell viability vs DMSO, compound alone (fraction); TE10 is an esophageal squamous carcinoma line; higher = less cytotoxic. The note with it: 2 µM; 48 h. As to the method:
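TE10 ESCC cells (1,000/well, 384-well plates) were treated with Selleck bioactive library compounds at 2 uM alone for 48 h. Viability was read by CellTiter-Glo and expressed relative to DMSO wells. Two technical replicates (A, B).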
For `CC(C)CC(CC(=O)NO)C(=O)N[C@@H](Cc1ccc2ccccc2c1)C(=O)N[C@@H](C)C(=O)NCCN` (stereo partly specified), the relative cell viability came out at 1.04 ± 0.077.
As for `O=C(Cc1ccc(-c2ccc(OCCN3CCOCC3)cc2)cn1)NCc1ccccc1`, the relative cell viability worked out at 0.816 ± 0.05.
With `C[C@H](N[C@@H](CCc1ccccc1)C(=O)O)C(=O)N1CCC[C@H]1C(=O)O` [Enalaprilat Dihydrate], the relative cell viability came out at 1.12 ± 0.029.
The molecule `CC(C)c1nc(CN(C)C(=O)N[C@@H](CCN2CCOCC2)C(=O)N[C@H](CC[C@H](Cc2ccccc2)NC(=O)OCc2cncs2)Cc2ccccc2)cs1` [Cobicistat (GS-9350)] registered a relative cell viability of 1.11 ± 0.05.
Then `CC(C)C[C@H](NC(=O)[C@H](CCc1ccccc1)NC(=O)CN1CCOCC1)C(=O)N[C@@H](Cc1ccccc1)C(=O)N[C@@H](CC(C)C)C(=O)[C@@]1(C)CO1` [Carfilzomib (PR-171)], with 0.0894 ± 0.0027; and `COc1ccc(C[C@H](NC(=O)[C@H](C)NC(=O)CN2CCOCC2)C(=O)N[C@@H](Cc2ccccc2)C(=O)[C@@]2(C)CO2)cc1`, with 0.0804 ± 0.0014.
Then `COC[C@H](NC(=O)c1cnc(C)s1)C(=O)N[C@@H](COC)C(=O)N[C@@H](Cc1ccccc1)C(=O)[C@@]1(C)CO1` [Oprozomib (ONX 0912)], with 0.0586 ± 0.0043.
Turning to `COC(=O)[C@H](Cc1ccccc1)NC(=O)[C@@H](N)CC(=O)O` [Aspartame], the relative cell viability was determined as 1.06 ± 0.036.
With `CC(=O)NC(Cc1ccc(O)cc1)C(=O)NC(CCCN=C(N)N)C(=O)NC(Cc1ccccc1)C(N)=O` (stereo unspecified), the relative cell viability worked out at 0.828 ± 0.052.
For `O=C(NCC1(c2nc(-c3ccccc3)cs2)CCOCC1)c1cccc(-c2noc(C(F)(F)F)n2)c1`, the relative cell viability amounted to 0.8055 ± 0.0031.
Then `C/C(=N\NC(=O)c1cccc(S(=O)(=O)N2CCOCC2)c1)c1cc(Cl)ccc1O`, with 0.87899 ± 0.00067.
Molecule `CC1(COc2ccc3c(c2)ncn3-c2ccc3cccc(N4CCC(N)CC4)c3n2)COC1` had a relative cell viability of 1.1 ± 0.033.
In the case of `O=C(NCc1ccc(Oc2ccccc2)cc1)c1nc(-c2cc(Br)c(O)c(Br)c2)no1`, the relative cell viability worked out at 1.17 ± 0.012.
Molecule `CNC(=C[N+](=O)[O-])NCCSCc1csc(CN(C)C)n1` [Nizatidine] yielded a relative cell viability of 1.08 ± 0.056.
In turn, `CC(=O)N[C@H]1[C@H]([C@H](O)[C@H](O)CO)OC(C(=O)O)=C[C@@H]1NC(=N)N` [Zanamivir] displayed a relative cell viability of 1.13 ± 0.049.
`CO/N=C(\C(=O)N[C@@H]1C(=O)N2C(C(=O)OCOC(=O)C(C)(C)C)=C(/C=C\c3scnc3C)CS[C@H]12)c1csc(N)n1` [Cefditoren Pivoxil]: the relative cell viability amounted to 0.991 ± 0.099.
`C[C@]12C=CC(=O)C=C1CC[C@H]1[C@@H]3C[C@@H](O)[C@](O)(C(=O)CO)[C@@]3(C)C[C@H](O)[C@@]12F` [Triamcinolone] yielded a relative cell viability of 0.9665 ± 0.0039.
As to `OC[C@@H](O)[C@@H](O)[C@@H](O)CO` [Ribitol], the relative cell viability was 1.126 ± 0.0056.
Then `CC(C)(C)C(=O)Nc1ccc2c(c1)C(=O)C(=O)c1ccccc1-2`, with 0.0653 ± 0.0041; and `CC1=CC(=O)c2ccccc2C1=O` [Menadione], with 0.981 ± 0.01.
To `CC(=O)Nc1ccccc1` [Acetanilide] belongs 0.976 ± 0.25; to `O=C(Nc1cccc(C(F)(F)F)c1)Nc1cc(S(=O)(=O)NC2CC2)ccc1-c1ccsc1`, 0.982 ± 0.031; to `Cn1c2ccccc2c2c3c(c4c5ccccc5n(CCC#N)c4c21)CNC3=O`, 1 ± 0.081.
Regarding `CN1CCc2nc(C(=O)N[C@@H]3C[C@@H](C(=O)N(C)C)CC[C@@H]3NC(=O)C(=O)Nc3ccc(Cl)cn3)sc2C1` [Edoxaban], the relative cell viability was 1.09 ± 0.014.
The molecule `NC(=O)C1CCCc2c1[nH]c1ccc(Cl)cc21` (stereo unspecified) [EX 527 (Selisistat)] returned a relative cell viability of 0.983 ± 0.2.
In turn, `CCOC(=O)c1ccc(NC(=O)O[C@H]2[C@H](OC(=O)Nc3ccc4c(c3)OCO4)[C@@H](OC(=O)Nc3ccc4c(c3)OCO4)[C@@H](OC)O[C@@H]2CO)cc1` showed a relative cell viability of 1.16 ± 0.047.
Then `Cn1cc(-c2ccc3ncc(Cc4ccc5ncccc5c4)n3n2)cn1`, with 1.13 ± 0.055.
For `COc1nc(N)nc2c1ncn2[C@@H]1O[C@H](CO)[C@@H](O)[C@@H]1O` [Nelarabine], the relative cell viability worked out at 1.11 ± 0.05.
In the case of `COc1ccc(C[C@H](N)C(=O)N[C@H]2[C@@H](O)[C@H](n3cnc4c(N(C)C)ncnc43)O[C@@H]2CO)cc1` [Puromycin 2HCl], the relative cell viability came out at 0.133 ± 0.042.
On to `CNc1ncnc2c1ncn2[C@@H]1O[C@H](CO)[C@@H](O)[C@H]1O` [N6-methyladenosine (m6A)], for which the relative cell viability turned out to be 0.9679 ± 0.0062.
In turn, `CN(C)Cc1cccc(N=C(c2ccccc2)c2c(O)[nH]c3cc(C(=O)N(C)C)ccc23)c1` registered a relative cell viability of 0.903 ± 0.035.
As to `COc1cc2c(NC3CCN(CC4CCCCC4)CC3)nc(N3CCCN(C(C)C)CC3)nc2cc1OCCCN1CCCCC1`, the relative cell viability worked out at 1 ± 0.13.
In turn, `O=C(O)CCCC[C@@H]1SC[C@@H]2NC(=O)N[C@@H]21` [Biotin (Vitamin B7)] registered a relative cell viability of 0.999 ± 0.036.
Consider `CN[C@@H]1[C@H](O)[C@H](NC)[C@H]2O[C@@]3(O)C(=O)C[C@@H](C)O[C@H]3O[C@@H]2[C@H]1O` [Spectinomycin HCl], for which the relative cell viability is 1.03 ± 0.12.
`CN(C)c1cc(NC(=O)CNC(C)(C)C)c(O)c2c1CC1CC3C(N(C)C)C(=O)C(C(N)=O)=C(O)C3(O)C(=O)C1=C2O` (stereo unspecified) [Tigecycline] had a relative cell viability of 1.111 ± 0.0089.
The molecule `Cn1cc(/C=C/C(=O)c2cccc(F)c2)cc1/C=C/C(=O)NO` showed a relative cell viability of 1.11 ± 0.077.
Consider `O=C(/C=C/c1cccc(S(=O)(=O)Nc2ccccc2)c1)NO` [Belinostat (PXD101)], for which the relative cell viability stood at 0.216 ± 0.0062.
With `O=C(C=Cc1ccccc1)NC(NC(=S)Nc1ccc(Cl)cc1)C(Cl)(Cl)Cl` (stereo unspecified), the relative cell viability is 1.07 ± 0.03.
Consider `CC(=O)Oc1cc2c(s1)CCN(C(C(=O)C1CC1)c1ccccc1F)C2` (stereo unspecified) [Prasugrel], for which the relative cell viability is 1.139 ± 0.0097.
Then `COc1cc(Nc2ncc(F)c(Nc3ccc4c(n3)NC(=O)C(C)(C)O4)n2)cc(OC)c1OC`, with 0.96 ± 0.015; and `COc1cc(Nc2ncc(F)c(Nc3ccc4c(n3)NC(=O)C(C)(C)O4)n2)cc(OC)c1OC` [R406 (free base)], with 0.844 ± 0.051.
`Cc1c(C(=O)Nc2ccc(N3CCC(N4CCOCC4)CC3)c(C#N)c2)cnn1-c1ccc(Cl)cc1` registered a relative cell viability of 1.08 ± 0.024.
As to `Cc1c(C(=O)Nc2ccc(Oc3ccnc4[nH]cc(-c5ccccc5)c34)c(F)c2)c(=O)n(-c2ccc(F)cc2)n1C`, the relative cell viability worked out at 1 ± 0.027.
Molecule `Nc1nc(N)c(N=O)c(OCC2CCCCC2)n1` came in with a relative cell viability of 1.03 ± 0.023.
Then `O=C(Cc1ccccc1)Nc1nnc(CCSCCc2nnc(NC(=O)Cc3ccccc3)s2)s1`, with 0.866 ± 0.049; and `CCCc1nn(C)c2c(=O)[nH]c(-c3cc(S(=O)(=O)N4CCN(C)CC4)ccc3OCC)nc12` [Sildenafil Citrate], with 1.2 ± 0.029.
